Most compounds without a hit are left out; they make up all but 0.41% or so of the library.
GAA glycogen – GAA glycogen-cleavage inhibition or activation; recombinant GAA, glycogen substrate, Amplex Red glucose oxidase fluorescence; Potency, µM (top dose mostly 76.4 µM), actives largely listed as inhibitors; P10253; actives 0.38% (n = 300,000); AID 2100;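 also: the screen sought inhibitors and activators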
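Recombinant human enzyme (4 nM); glycogen substrate; 37 C, 40 min, pH 5.0. Readout: coupled glucose oxidase/Amplex Red fluorescence.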
aGlu spleen mod – lysosomal alpha-glucosidase (human) modulation. Potency, µM (doses to about 79.9 µM), most hits filed as inhibitors. actives 0.006% (n = 240,000). human spleen homogenate, 4-MU-alpha-glucoside fluorescence. P10253
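Human spleen homogenate (1 ug) incubated with compounds and 1 mM 4-methylumbelliferyl-alpha-D-glucopyranoside in pH 5.0 citrate/phosphate buffer, 37 C, 40 min. Stopped at pH 10; 4-MU fluorescence (Ex 365/Em 440 nm); AC50 by Hill fit.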
GLA inh pH 4.5 – alpha-galactosidase A (human) inhibition, pH 4.5. P06280. purified enzyme, 4-MU-alpha-Gal fluorescence, pH 4.5. activity change, negative = inhibition, % at 105 µM. 230,000 tested, under 10 active
GAA inh – inhibitors of human lysosomal alpha-glucosidase | purified human GAA, 4-MU-alpha-glucoside fluorescence | AID 1466 | P10253 | actives 0.005% (n = 200,000) | Potency, µM (top dose mostly 76.9 µM), most hits filed as inhibitors
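Endpoint fluorogenic read: 20 min room-temperature reaction of 4 nM human alpha-glucosidase with 400 uM 4-methylumbelliferyl-alpha-D-pyranoside, pH 5.0, quenched with 1M NaOH/1M glycine pH 10. AC50 from Hill modeling.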
aGal spleen mod – inhibitors or activators of human alpha-galactosidase in spleen homogenate. actives 0.008% (n = 240,000). P06280. Potency, µM (highest dose often 80 µM), most hits filed as inhibitors. human spleen homogenate, 4MU-alpha-Gal fluorescence, 40 min
Target sequence (P06280 32-429 limits assumed): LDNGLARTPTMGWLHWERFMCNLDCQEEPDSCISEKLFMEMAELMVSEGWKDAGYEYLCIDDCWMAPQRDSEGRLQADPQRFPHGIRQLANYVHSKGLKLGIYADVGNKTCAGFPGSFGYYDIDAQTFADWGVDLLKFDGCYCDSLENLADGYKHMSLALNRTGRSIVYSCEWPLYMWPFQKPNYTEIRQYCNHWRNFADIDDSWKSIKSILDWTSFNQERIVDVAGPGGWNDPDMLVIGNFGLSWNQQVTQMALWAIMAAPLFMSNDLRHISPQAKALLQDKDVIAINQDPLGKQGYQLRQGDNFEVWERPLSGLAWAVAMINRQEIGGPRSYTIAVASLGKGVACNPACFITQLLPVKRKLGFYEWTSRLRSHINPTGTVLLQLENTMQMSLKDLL
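Spleen homogenate 1 ug + cpd (titration) + 4-MU-alpha-D-galactopyranoside 1 mM; 37C 40 min; 50 mM citrate/phosphate pH 5.0, 0.01% Tween-20; stop pH 10; fluorescence 365/440; AC50 via Hill.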
N370S GC – inhibitors or activators of N370S glucocerebrosidase for Gaucher disease | N370S GC spleen homogenate, 4MU-glucoside fluorescence | actives 0.092% (n = 330,000) | P04062 | Potency, µM (series often up to 59.4 µM), most hits filed as inhibitors
Hits are given with their value; n = inactive; u = inconclusive; x = no result given; ! = not confirmed by another sample; [ ] = another dose, or the depositor's remark. Calls follow the shape of the dose curve; as a rule, active = well fitted curve in the direction sought with a large enough effect; inconclusive = small, poorly fitted or top-dose-only effect, or another doubt; inactive = no such curve, though single readings can be large; an effect the other way counts as inactive or inconclusive.

SMILES	GAA glycogen	aGlu spleen mod	GLA inh pH 4.5	GAA inh	aGal spleen mod	N370S GC
CCN1c2ccccc2NC2C1C(C(C)=O)C(=O)N2c1ccc(Cl)cc1 (configuration not stated)	25µM	n	n	n	n	n
CCn1c(C)c(/C=N/Nc2nc3ccccc3s2)c2ccccc21	25µM	n	n	n	n	n
Cc1ccc(O)c(-c2cc3ccccc3[nH]2)c1	32µM	n	u	u	n	n
O=C(Nc1ccc(F)cc1)N1CCOCC1	n	n	n	n	n	n
COc1ccccc1-c1nnc(SCC(=O)c2ccc(Cl)cc2)n1-c1ccccc1	n	x	x	x	x	x
C(=N\Nc1nc2ccccc2[nH]1)/c1ccc2c(c1)OCCO2	13µM	n	n	n	n	n
CCOC(=O)c1cccc(NC(=O)CCc2c(C)nc3c4cccnc4nn3c2C)c1	n	x	x	x	x	x
O=C1Cc2cc(S(=O)(=O)N3CCN(c4ccccc4)CC3)ccc2N1	2.6µM	x	x	x	x	n
O=C1Cc2cc(S(=O)(=O)N3CCN(c4ccc(Br)cc4)CC3)ccc2N1	n	x	x	x	x	x
COc1ccc(-c2cc(=O)c3c(O)c(OC)c(OC)c(OC)c3o2)cc1OC	x	n	n	x	n	n
NC(=O)C1CCCN1C(=O)C(Cc1cnc[nH]1)NC(=O)C1CCC(=O)N1 (configuration not stated)	x	n	x	x	n	n
COc1cc(C2C(C#N)=C(C)NC3=C2C(=O)CC(C)(C)C3)cc(OC)c1O (configuration not stated)	12µM	n	n	n	n	n
Oc1ccc(-c2csc(-c3ccccc3)n2)cc1O	11µM	n	n	n	n	n
CCOc1ccc(N(CC(=O)Nc2ccc(C)cc2)S(=O)(=O)c2c(C)[nH]c(=O)[nH]c2=O)cc1	n	n	n	x	n	2.8µM
CN1/C(=C\C(=O)COC(=O)c2ccc(O)c(O)c2)C(C)(C)c2ccccc21	10µM	n	n	n	n	n
COc1ccc(S(=O)(=O)c2cnc3ccc(Cl)cc3c2N2CCCCC2C)cc1 (configuration not stated)	n	x	x	x	x	x
O=C(O)c1ccccc1C(=O)NNc1ccc(F)cc1	28µM	n	n	n	n	n
N#Cc1ccc(-c2csc(NNC(=O)c3ccccc3)n2)cc1	28.2µM	n	n	n	n	n
CCOC(=O)c1[nH]c2cc(OC)c(OC)cc2c1N	28µM	n	n	n	n	n
COc1cc(/C=N/Nc2nncn2/N=C/c2ccc(O)c(OC)c2)ccc1O	10µM	n	n	n	n	n
Cc1cc2c(cc1S(=O)(=O)CCC(=O)N1CCCCC1C)OCC(=O)N2 (configuration not stated)	n	x	x	x	x	x
CCN(CC)c1ccc(NC(=S)NC(=O)c2cccs2)cc1	14µM	n	n	n	n	u
Oc1ccc(NC(=S)N=Nc2c(O)[nH]c3ccccc23)cc1	40µM	n	n	n	n	n
CSc1cccc(NC(=O)CNC(=O)c2ccc3c(c2)OCO3)c1	x	x	x	x	x	n
Cc1cccc(C=Nc2ccc3c4c(cccc24)CC3)c1O	14.1µM	n	n	n	n	n
SMILES	GAA glycogen	aGlu spleen mod	GLA inh pH 4.5	GAA inh	aGal spleen mod	N370S GC
Cn1c(CNc2ccccc2O)nc2ccccc21	14µM	n	n	n[15.4 µM]	n	n
CC1CCCC(NC(=O)c2ccncc2)C1C (configuration not stated)	n	x	x	x	x	n
COc1cc(O)ccc1-c1nc2cc(C)ccn2c1Nc1ccccc1C	13µM	x	x	x	x	x
Cn1nnnc1SCCNC(=O)C1CCC(=O)N(CCc2cccc(F)c2)C1 (configuration not stated)	x	x	x	x	x	n
COc1ccc(-c2nc3ncccn3c2Nc2ccc3c(c2)OCCO3)cc1	u	n	n	n	n	n
Nc1cc(Cl)c(N)cc1Cl	28.2µM	n	n	n	n	n
COc1ccc(Br)cc1CNC(=O)CN1C(=O)CCCc2ccccc21	n	x	x	x	x	x
CCOC(=O)c1cc(-c2ccc(N)cc2)sc1N	14µM	n	n	u	n	n
Cc1ccc(C(=O)NC2(C(F)(F)F)N=C(c3ccccc3)N(Cc3ccccc3)C2=O)cc1 (configuration not stated)	n	x	x	x	x	x
O=C(CCc1nnc2n(Cc3ccc(Cl)cc3)c(=O)c3ccccc3n12)N1CCN(c2ccccn2)CC1	x	x	x	x	x	n
CCOC(=O)c1[nH]c(C)c(C(=O)NCCc2ccccc2)c1C	n	x	x	x	x	x
Nc1cc(S(=O)(=O)Nc2cc(Cl)ccc2Cl)ccc1N1CCCC1	18µM	n	n	x	n	n
COc1ccc(Cl)cc1NC(=O)CCN1C(=O)c2ccccc2Sc2ncccc21	n	x	x	x	x	x
COC1/C=C/OC2(C)Oc3c(C)c(O)c4c(O)c(c(/C=N/N5CCN(C)CC5)c(O)c4c3C2=O)NC(=O)/C(C)=C/C=C/C(C)C(O)C(C)C(O)C(C)C(OC(C)=O)C1C (configuration not stated)	x	n	n	x	n	n
Nc1c(N)c2ccccc2oc1=O	7.1µM	n	n	n	n	n
COc1ccc(-c2nc(-c3ccccc3)c(-c3cc([N+](=O)[O-])ccc3C)[nH]2)cc1O	n	n	u	n	n	n
O=C(c1ccncc1)c1ccc(N2CCN(C3CC(=O)N(Cc4cccs4)C3=O)CC2)cc1 (configuration not stated)	n	n	n	n	n	n
CCOC(=O)CC(=O)CSc1nc(CC)c(C)cc1C#N	n	n	n	x	n	n
CSCC[C@@H]1NC(=O)C/C=C\[C@@H](C)COC(=O)[C@@H](C)COC1=O	x	n[17.4 µM]	x	x	n[17.5 µM]	n[12.8 µM]
Cc1ccc(C)c(S(=O)(=O)Nc2ccc(O)cc2)c1	12µM	n	n	n	n	n
C/C(=N\N1CCN(C)CC1)c1ccc(Cl)c(Cl)c1	28µM	n	n	n	n	n
Cc1ccc(-c2nnn3c2nc(NCCc2ccccc2)c2ccccc23)cc1	n	x	x	x	x	x
CC(=O)Oc1ccc2c(C)cc(=O)oc2c1	n	u	u	u	u	u
CC(=O)/C(=N/Nc1ccccc1C)N1CCOCC1	13µM	n	n	n	n	n
S=C(Nc1ccc(Nc2ccccc2)cc1)N1CCN(c2ncccn2)CC1	8.91µM	n	n	n	n	n
SMILES	GAA glycogen	aGlu spleen mod	GLA inh pH 4.5	GAA inh	aGal spleen mod	N370S GC
O=C(CSc1ncc(S(=O)(=O)c2ccc(Cl)cc2)c(=O)[nH]1)Nc1ccc2c(c1)OCCO2	n	x	x	x	x	x
O=C(CNC(=S)N(CCCN1CCOCC1)Cc1cccs1)NC1CCCCCCC1	n	n	n	n	n	4µM
O=C(NNC(=O)c1cc(O)c(O)c(O)c1)NC1CCCCC1	7.9µM	n	n	n	n	n
C[C@@]12CC[C@H]3OC(=O)C=C3C1CC[C@@]13CC(CCC12)[C@](CO)(O[C@H]1O[C@H](CO)[C@@H](O)[C@H](O)[C@H]1O)C3 (some centres not stated)	x	x	x	x	x	17.8µM
COC(=O)c1[nH]c2ccc(Cl)cc2c1NC(=O)Oc1ccccc1	25µM	n	n	n	n	n
CN1CCc2c(n(CC(O)CNCc3ccccc3)c3ccccc23)C1=O (configuration not stated)	u	n	n	n	n	n

Bioassay records from PubChem.
